{"source": "PubChem BioAssay (NCI)", "note": "The panel holds about 83,000 compounds, 20% with a hit somewhere; the sample as a whole holds those more often.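 Cells were grown in 96-well plates and exposed to the test compound at a single concentration for 48 hours; results are reported as percent growth, with values below 10 considered active.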 A number with no mark means an inactive call. Calls of active or inactive are those of the source."}
{"test_system": "SK-OV-3 ovarian", "experiment": "NCI-60 one-dose screen, 48 h (100 = growth as untreated, 0 = no growth, -100 = all killed)", "settings": "10 µM unless noted"}
{"smiles": "C=C(C)[C@@H]1CC[C@]2(COC(=O)c3cccnc3)CC[C@]3(C)[C@H](CC[C@@H]4[C@@]5(C)CCCN(C(=O)c6cccnc6)C(C)(C)[C@@H]5CC[C@]43C)[C@@H]12", "growth": "53.1%"}
{"smiles": "C=C1C(=O)O[C@H]2[C@H]1CC/C(CNC(=O)/C=C/c1cc(OC)c(OC)c(OC)c1)=C\\CC[C@@]1(C)O[C@@H]21", "growth": "64.6%"}
{"smiles": "O=S(=O)(c1ccc(NCSc2nc3ccccc3s2)cc1)c1ccc(NCSc2nc3ccccc3s2)cc1", "growth": "71.3%"}
{"smiles": "COc1ccc(S(=O)(=O)Oc2ccc(-c3sc4cc(OS(=O)(=O)c5ccc(OC)cc5)ccc4c3C(=O)c3ccc(OCCN4CCCCC4)cc3)cc2)cc1", "growth": "95.9%"}
{"smiles": "Nc1nc(N)c2c(n1)NC(c1cccc(Nc3ccnc4cc(C(F)(F)F)ccc34)c1)CC(c1ccc(Cl)cc1)=N2", "note": "(stereo not given)", "growth": "64.9%"}
{"smiles": "COC(=O)[C@H]1Cc2c([nH]c3ccccc23)[C@H](c2ccc3c(c2)OCO3)N1", "growth": "102%"}
{"smiles": "[2H]C([2H])([2H])Oc1c(F)cccc1/C=C/C(=O)/C=C(O)/C=C/c1cccc(F)c1OC([2H])([2H])[2H]", "growth": "117%"}
{"smiles": "C=C(C)[C@@H]1CCC[C@]2(C(=O)OC)CC[C@]3(C)[C@@H](CC[C@@H]4[C@@]5(C)CCCNC(C)(C)[C@@H]5CC[C@]43C)[C@@H]12", "growth": "95.8%"}
{"smiles": "O=C(Nc1ncc(Cc2ccccc2)s1)c1ccc2c(c1)OCCO2", "growth": "25%"}
{"smiles": "COc1ccc(-c2cc(-c3ccc(Nc4nc(Nc5ccc(Cl)cc5)nc(Nc5ccc(Cl)cc5)n4)cc3)no2)cc1", "growth": "127%"}
{"smiles": "CNC(=O)c1cc(Oc2ccc3nc(NC(=O)NC(C)C)sc3c2)ccn1", "growth": "87%"}
{"smiles": "O=C1NCCS(=O)(=O)/C1=C\\C=C\\c1cccc(C(F)(F)F)c1", "growth": "85.8%"}
{"smiles": "NCCNc1ccc([N+](=O)[O-])cc1", "growth": "109%"}
{"smiles": "Clc1ccc2c(NCCCn3cnc4c(N5CCCC5)nc(Cl)nc43)ccnc2c1", "growth": "88.2%"}
{"smiles": "O=C(/C=C/c1ccc(Cl)cc1)c1ccc(Nc2ccnc3cc(Cl)ccc23)cc1", "growth": "112%"}
{"smiles": "Oc1c(Cl)cc(Cl)c2ccc(CN3CCNCC3)nc12", "growth": "52.8%"}
{"smiles": "O=C1c2ccccc2C(=O)c2cc(Cn3c[n+](Cc4ccc5ccccc5c4)c4ccccc43)ccc21", "growth": "83.2%"}
{"smiles": "CC(C)(C#N)c1cc(C(=O)Nc2cc(Nc3ncccc3-c3ncnc4nc[nH]c34)ccc2F)cc(C(F)(F)F)c1", "growth": "91.1%"}
{"smiles": "CC(C)n1cc(C2=C(c3cccc4ccccc34)C(=O)NC2=O)c2cc(Br)ccc21", "growth": "64%"}
{"smiles": "O=CN1N=C(c2cccc(Nc3ccncc3)c2)CC1c1ccc2c(c1)OCO2", "note": "(stereo not given)", "growth": "78.6%"}
{"smiles": "CC(=O)Cc1nsc(NC(=O)c2cc(-c3cc(Cl)ccc3Cl)oc2C)n1", "growth": "104%"}
{"smiles": "O=C(O)COc1ccc(F)cc1", "growth": "108%"}
{"smiles": "CC(Cc1cccc2ccccc12)C(N)=O", "note": "(stereo not given)", "growth": "102%"}
{"smiles": "NC(=N\\N=C/c1ccc(Cl)cc1Cl)/C(N)=N\\N=C/c1ccc(Cl)cc1Cl", "growth": "9.34% (active)"}
{"smiles": "CCOC(=O)CC1C(CNC(=O)NC)OC(n2cnc3c(NC(=O)Nc4ccccc4)ncnc32)C1O[Si](C)(C)C(C)(C)C", "note": "(stereo not given)", "growth": "93.6%"}
{"smiles": "CCc1ccc(Cc2cnc(NC(=O)c3cc(C)oc3C)s2)cc1", "growth": "52.8%"}
{"smiles": "CNc1nc2ncc(-c3c(C)noc3C)cc2n1Cc1ccccc1", "growth": "21%"}
{"smiles": "CCCCC1=C(Br)C(=O)c2ncccc2C1=O", "growth": "90.2%"}
{"smiles": "Cc1ccc2nc(/C=C/c3ccc(N(C)C)cc3)cc(C)c2c1", "growth": "31.4%"}
{"smiles": "CCN(CC)c1ccc(/C=N/NC(=O)c2ccccc2Nc2ccnc(C(F)(F)F)c2)c(O)c1", "growth": "19.9%"}
{"smiles": "COc1cc2ncnc(Nc3ccc(S(=O)(=O)Nc4cc(C)on4)cc3)c2cc1OCCCN1CCOCC1", "growth": "95%"}
{"smiles": "COc1ccc(-c2cc(-c3ccc(N(C)C)cc3)nc(NC(=O)c3cccnc3)n2)cc1", "growth": "103%"}
{"smiles": "CC(=O)/C(Br)=C/c1ccc(Br)o1", "growth": "104%"}
{"smiles": "N#CC1=C(N)Oc2c(ccc3cccnc23)C1c1ccccc1", "note": "(stereo not given)", "growth": "58.3%"}
{"smiles": "CCCS(=O)(=O)Nc1cccc(Nc2ncnc3cc(NC(=O)CCl)ccc23)c1Cl", "growth": "-4.59% (active)"}
{"smiles": "COC(=O)c1nc(-c2ccc(C)cc2)oc1N1CCOCC1", "growth": "94.9%"}
{"smiles": "Cc1ccc(S(=O)(=O)N(CCC(=O)O)c2ccccc2)cc1", "growth": "105%"}
{"smiles": "Nc1ncc(-c2ccc3ncnc(N4CCc5cc(F)c(Cl)cc54)c3c2)cc1C(F)(F)F", "growth": "31.9%"}
{"smiles": "OC1CSSC1Cn1cnc2c(Nc3ccc(F)c(Cl)c3)ncnc21", "note": "(stereo not given)", "growth": "107%"}
{"smiles": "COc1cc2c(c(OC)c1OC)C(=O)CC(c1cccc(C(=O)Nc3ccc(Br)cc3)c1)O2", "note": "(stereo not given)", "growth": "76.2%"}
